Data published in PubChem BioAssay.
Active and inactive are the calls of the source. Unless noted, no rule for the calls is given here.

Columns and labels:
[1] = tested on: XIP peptide (Xip251-270) binding; experiment: small-molecule binders of XIP peptide, primary screen, biochemical, small-molecule microarray, fluorescence 635/667 nm, 0.1 µg/mL protein (AID 1182); details: fluorescent protein binding, 635 nm, higher = more signal, called active from +8 up or from −8 down
[2] = tested on: XIP peptide (Xip251-270); experiment: small-molecule binders of XIP peptide, primary screen, biochemical, small-molecule microarray, fluorescence 635/667 nm, 0.5 µg/mL protein (AID 1183); details: small-molecule microarray binding, fluorescence 635 nm; higher = more signal
[3] = Plasmodium falciparum growth inhibition, primary screen, strain 3D7, DAPI fluorescence, 100 nL (AID 1184);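 also: parasites grown inside human red blood cells in medium with human serum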; details: P. falciparum 3D7 growth, 3 d, higher = more signal
[4] = target: Homeobox protein Hox-A13 (Mus musculus) (UniProt Q62424); experiment: inhibitors of HoxA13-DNA binding, primary screen, biochemical, fluorescence polarization, labeled oligonucleotide (AID 1185); details: 15 min, higher = more signal, called active from +8 up or from −8 down
Homeobox protein Hox-A13 (Mus musculus), sequence (Q62424 whole entry, looked up): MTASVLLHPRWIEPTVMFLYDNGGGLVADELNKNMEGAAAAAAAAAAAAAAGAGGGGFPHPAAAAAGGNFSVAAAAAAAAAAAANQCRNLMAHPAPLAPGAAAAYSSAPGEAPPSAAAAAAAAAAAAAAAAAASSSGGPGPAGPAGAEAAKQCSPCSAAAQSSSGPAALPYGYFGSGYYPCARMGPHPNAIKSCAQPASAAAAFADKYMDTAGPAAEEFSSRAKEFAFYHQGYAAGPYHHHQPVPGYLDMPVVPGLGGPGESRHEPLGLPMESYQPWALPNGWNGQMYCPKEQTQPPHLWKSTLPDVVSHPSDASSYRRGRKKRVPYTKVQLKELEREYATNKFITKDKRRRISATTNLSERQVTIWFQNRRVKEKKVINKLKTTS

[5] = inhibitors of hydroxyurea-induced Chk1 phosphorylation, primary screen, imaging, HeLa, phospho-Chk1 antibody, percent positive cells (AID 1186); details: hydroxyurea-induced phospho-Chk1 immunofluorescence imaging, higher = more signal
[6] = inhibitors of hydroxyurea-induced Chk1 phosphorylation, primary screen, imaging, HeLa, phospho-Chk1 nuclear intensity (AID 1187); details: hydroxyurea-induced phospho-Chk1 immunofluorescence imaging, higher = more signal

SMILES	composite z-score [1]	composite z-score [2]	z-score [3]	z-score [4]	z-score [5]	z-score [6]
CN1C(=O)C2C=CC(C(O)c3c(F)cccc3Cl)N(Nc3ccccc3)C2C1=O (stereo not given)	-0.108 (inactive)	0.324	1.04	-3.42 (inactive)	0.563 (inactive)	0.463 (inactive)
COC(=O)C[C@H]1O[C@]2(C(=O)N(C)c3ccccc32)[C@@H](C)[C@@H]1[Si](C)(C)c1ccc(C)cc1	0.611 (inactive)	0.336	-2.09	-5.95 (inactive)	0.0207 (inactive)	0.0333 (inactive)
CN(C)C(=O)[C@@]1(Cc2ccccc2N=[N+]=[N-])COC(c2ccc(OCCCO)cc2)=N1	0.472 (inactive)	0.605	-1.8	-5.84 (inactive)	-0.408 (inactive)	-0.362 (inactive)
CCCC[C@@H]1C[C@H]1[C@@H](NC(=O)c1ccccc1)c1ccc(Cl)cc1	-0.778 (inactive)	-2.03	-0.385	-3.04 (inactive)	0.413 (inactive)	-0.524 (inactive)
O=C1C[C@@](C(=O)NCC(F)(F)F)(c2ccc([N+](=O)[O-])cc2)[C@@H](c2ccc(CO)cc2)N1C1CCCCC1	0.925 (inactive)	0.871	0.0369	-4.46 (inactive)	-0.0554 (inactive)	-0.32 (inactive)
Cc1ccc(S[C@]2(C(=O)NCCN3CCOCC3)CC(=O)N(Cc3ccccc3C(F)(F)F)[C@@H]2c2ccc(CO)cc2I)cc1	0.109 (inactive)	0.895	-0.701	-3.32 (inactive)	0.354 (inactive)	0.873 (inactive)
COc1ccc(NC(=O)O[C@H]2[C@H](OC(=O)Nc3ccc4c(c3)OCO4)[C@@H](OC(=O)Nc3ccc4c(c3)OCO4)[C@@H](OC)O[C@@H]2CO)cc1	1.61 (inactive)	0.877	-2.04	-6.9 (inactive)	-0.0538 (inactive)	0.419 (inactive)
CCOC(=O)C1=C[C@@H](c2ccccc2)N(S(=O)(=O)c2ccc(C)cc2)[C@H]1c1cccc(Cl)c1	0.526 (inactive)	0.803	-2.03	0.587 (inactive)	0.289 (inactive)	0.284 (inactive)
CC(C)C(CO)N1C(=O)[C@]2(C)C3C(=O)OCCC/C=C\[C@H]3OC23C=CCN(c2ccc(Cl)cc2)C(=O)[C@@H]13 (stereo not given in full)	0.172 (inactive)	0.146	0.775	-6.76 (inactive)	-0.199 (inactive)	-0.181 (inactive)
CC(C)CNC(=O)[C@@H]1c2ccccc2C(=O)N(Cc2cc(F)cc(C(F)(F)F)c2)[C@H]1c1ccc(CO)cc1	1.02 (inactive)	0.891	0.204	-3.02 (inactive)	-0.478 (inactive)	-0.515 (inactive)
CC(=O)NCCCC[C@@H]1NC(=O)[C@@H]2C[C@H](C(=O)O)[C@H](c3ccc(O)cc3)N2C1=O	3.54 (inactive)	-0.0306	0.174	-2.19 (inactive)	0.318 (inactive)	0.202 (inactive)
Cc1ccc(S[C@]2(C(=O)NC3CC3)CC(=O)N(Cc3ccccc3Cl)[C@@H]2c2ccc(CO)cc2I)cc1	0.98 (inactive)	0.824	0.287	-1.54 (inactive)	0.159 (inactive)	0.858 (inactive)
[N-]=[N+]=NCc1ccccc1C[C@@]1(C(=O)NCCN2CCOCC2)N=C(c2ccc(OCCCO)cc2)O[C@@H]1c1ccccc1N=[N+]=[N-]	1.51 (inactive)	0.767	-2.75	-2.44 (inactive)	-0.402 (inactive)	-0.753 (inactive)
CCOC(=O)C[C@H]1[C@H](OC(=O)c2ccc(C(=O)c3ccccc3)cc2)[C@@H](NC(=O)c2ccc3ccccc3c2)c2cc(OCCCO)ccc2N1C(=O)c1ccccc1	1.39 (inactive)	0.444	1.45	-0.683 (inactive)	0.451 (inactive)	0.0368 (inactive)
COCCOC(=O)N1C(=O)[C@@]2(c3cc(C#CC4(O)CCCCCC4)ccc31)[C@H](C(=O)N1CCCCCCC1)[C@H]1C(=O)O[C@H](c3ccccc3)[C@H](c3ccccc3)N1[C@@H]2c1ccc(OCCO)cc1	1.72 (inactive)	0.838	-2.3	-15.8 (active)	0.331 (inactive)	0.805 (inactive)
CCCc1cccc(=O)o1	0.684 (inactive)	-0.0514	0.581	-1.77 (inactive)	0.0999 (inactive)	0.549 (inactive)
C=CCOC(=O)[C@@H]1[C@H]2C(=O)O[C@H](c3ccccc3)[C@H](c3ccccc3)N2[C@H](c2ccc(OCCOC(=O)[C@H]3C[C@H]4C(=O)N[C@@H](CCCCNC(C)=O)C(=O)N4[C@H]3c3cccc(OCCO)c3)cc2)[C@@]12C(=O)Nc1ccc(I)cc12	1.09 (inactive)	0.822	-1.64	1 (inactive)	-0.398 (inactive)	-0.929 (inactive)
CCCN1C(=O)[C@]2(Cc3ccccc3)N=C(c3ccc(OCCCO)cc3)O[C@@H]2c2ccccc21	-0.116 (inactive)	0.594	-2.26	-4.81 (inactive)	-0.143 (inactive)	0.231 (inactive)
C=CCN1C(=O)[C@@]2(O[C@@H](CCO)[C@H]([Si](C)(C)c3ccc(OC)cc3)[C@H]2C)c2cc(N3C(=O)c4ccccc4Oc4ccccc43)ccc21	0.227 (inactive)	0.536	-2.52	-4.25 (inactive)	-0.948 (inactive)	-0.004 (inactive)
COCCOC(=O)N1C(=O)[C@@]2(c3cc(C#CC4(O)CCCCCC4)ccc31)[C@H](c1ccccc1OCCO)N1[C@H](c3ccccc3)[C@H](c3ccccc3)OC(=O)[C@H]1[C@@H]2C(N)=O	0.151 (inactive)	0.774	-2.07	-2.04 (inactive)	0.141 (inactive)	-0.377 (inactive)
CC(C)OC(=O)CC(=O)CC(O)c1cccc(C#N)c1 (stereo not given)	0.768 (inactive)	0.778	0.612	-0.542 (inactive)	-0.467 (inactive)	-0.295 (inactive)
C[C@@H]1ON(c2ccc(C(=O)OC(C)(C)C)cc2)[C@H](c2ccc(Br)cc2)[C@H]1C(=O)N1C(=O)OC[C@H]1Cc1ccccc1	0.36 (inactive)	0.321	-0.238	-0.654 (inactive)	-0.55 (inactive)	-0.237 (inactive)
CCOC(=O)C1=CC[C@@H](c2cc(Cl)ccc2Cl)N(S(=O)(=O)c2ccc(C)cc2)[C@H]1c1ccc(OC)cc1	-0.244 (inactive)	-0.837	-1.41	-1.08 (inactive)	-0.256 (inactive)	-0.611 (inactive)
COCCCNC(=O)[C@]1(Cc2ccccc2N=[N+]=[N-])N=C(c2ccc(OCCCO)cc2)O[C@@H]1c1ccccc1N=[N+]=[N-]	-0.207 (inactive)	0.538	-2.11	-1.51 (inactive)	-0.553 (inactive)	-0.627 (inactive)
COCCOC(=O)N1C(=O)[C@@]2(c3cc(C#CC4(O)CCCCCC4)ccc31)[C@H](C(N)=O)[C@H]1C(=O)O[C@H](c3ccccc3)[C@H](c3ccccc3)N1[C@@H]2c1ccc(O)cc1	0.722 (inactive)	0.503	0.997	-2.76 (inactive)	-0.102 (inactive)	0.245 (inactive)
CCOC(=O)C[C@H]1[C@H](OC(=O)c2ccc(-c3ccccc3)cc2)[C@@H](NC(=O)c2ccc3ccccc3c2)c2cc(OCCCO)ccc2N1C(=O)c1ccc2ccccc2n1	0.0454 (inactive)	0.338	0.563	-1.16 (inactive)	-0.361 (inactive)	-0.561 (inactive)
COCC(=C=CC[C@H](O)c1ccc(OCCO)cc1)C[C@H](O)COCc1ccccc1	-0.0114 (inactive)	0.698	-2.74	-5.25 (inactive)	-0.364 (inactive)	0.19 (inactive)
COc1ccc(C#Cc2ccc3c(c2)[C@]2(C(=O)N3)[C@H](C(=O)N3CCc4cc(OC)c(OC)cc4C3)[C@H]3C(=O)O[C@H](c4ccccc4)[C@H](c4ccccc4)N3[C@@H]2c2ccc(O)cc2)cc1	0.786 (inactive)	0.578	-1.48	-1.05 (inactive)	-0.24 (inactive)	-0.218 (inactive)
CN(C)CCCNC(=O)[C@@]1(c2ccc([N+](=O)[O-])cc2)CC(=O)N(CC23CC4CC(CC(C4)C2)C3)[C@@H]1c1ccc(CO)cc1	1.13 (inactive)	0.843	-2.4	7.52 (inactive)	-0.451 (inactive)	-0.75 (inactive)
C=CCOC(=O)[C@H]1[C@@H]2C(=O)O[C@@H](c3ccccc3)[C@@H](c3ccccc3)N2[C@@H](c2ccc(OCCOC(=O)[C@H]3C[C@H]4C(=O)N[C@@H](CCCC[N+](C)(C)C)C(=O)N4[C@H]3c3cccc(OCCO)c3)cc2)[C@]12C(=O)Nc1ccc(I)cc12	0.261 (inactive)	0.617	-1.87	1.47 (inactive)	-0.714 (inactive)	-0.783 (inactive)
